FUS yeast rescue: suppressors of FUS proteinopathy in yeast. S. cerevisiae FUS-expressing, growth rescue, OD600, 24 h. Potency, µM (series often up to 76.6 µM), most hits filed as activators. 390,000 tested, 0.24% active; note: nearly all actives have a fitted effect of over 55% in size
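Steps: raffinose overnight preculture; dilution to OD 0.005 in 2% galactose minimal medium; compound addition (concentration series); 24hr at 30C, 99% humidity; absorbance read at 600 nm.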
Abeta rescue: compounds reversing amyloid beta toxicity in yeast. yeast expressing A-beta42, growth rescue, OD600, 48 h; response scale: 0% DMSO, 100% iron-clioquinol control. Potency, µM (titrated, usually from 46.1 µM), most hits filed as activators. AID 1347071. 410,000 tested, 0.063% active; note: nearly all actives have a fitted effect of over 55% in size
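Growth rescue measured by 600 nm absorbance after 48 h yeast culture at 30 C with compound. Values normalized between DMSO and an equimolar ferric chloride plus clioquinol control.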
aSyn yeast inh: alpha-synuclein toxicity inhibition in yeast; 370,000 tested, 0.14% active; AID 652106; Yeast expressing alpha-synuclein, growth rescue, BacTiter-Glo, 24 h; Potency, µM (doses to about 46.1 µM), usual class: activators; note: nearly all actives have a fitted effect of over 65% in size
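Screening used galactose-induced yeast with toxic alpha-synuclein levels, exposed to compound for 24 hr at 30 deg C. Cell growth, read with BacTiter-Glo luminescence, gave the measured signal.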
TDP-43 yeast inh: rescues yeast growth from TDP-43 toxicity | TDP-43 expressing yeast growth rescue, BacTiter-Glo, 24 h | Potency, µM (doses to about 46.1 µM), hits mostly activators | 410,000 tested, 1.8% active | AID 652104; note: nearly all actives have a fitted effect of over 50% in size
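Yeast expressing TDP-43 (pregrown in raffinose, seeded at OD600=0.02 in galactose medium) exposed to compounds 24 hr at 30 deg C. Growth read by BacTiter-Glo luminescence; rescue of toxicity appears as increased signal.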
Large screens that a line does not name were inactive. Rows were chosen to be rich in hits. Some 2.1% of all compounds tested hit in one or more screens of this group. Calls come from the whole dose curve; as a rule, active = well fitted curve in the direction sought with a large enough effect; inconclusive = small, poorly fitted or top-dose-only effect, or another doubt; inactive = no such curve, though single readings can be large; an effect the other way counts as inactive or inconclusive.

O=C(Nc1ccccc1-c1ccccc1)c1ccc(Br)o1	TDP-43 yeast inh 22.4µM
COc1ccc(C(=O)N2c3ccccc3C(C)(c3ccc(Cl)cc3)CC2(C)C)cc1 (configuration not stated)	none (no result: aSyn yeast inh)
Cc1ccc(-n2nc3c(=O)n(CC(=O)NCCC4=CCCCC4)nc(C)c3c2C)cc1	none
COc1cc(SC)ccc1C(=O)Nc1cccc(S(=O)(=O)NC2=NCCCCC2)c1	none
O=C(NC(=S)NC1CCCc2ccccc21)c1ccco1 (configuration not stated)	Abeta rescue 11.2µM, TDP-43 yeast inh inconclusive
O=S(=O)(NCCOc1ccccc1F)c1ccc(Cl)cc1F	TDP-43 yeast inh 22µM
Fc1ccc(Nc2ncnc3c2nc2n3CCCCC2)c(F)c1	TDP-43 yeast inh 11.2µM (no result: aSyn yeast inh)
CCOc1ccc(CCNC(=O)/C=C/c2ccco2)cc1OCC	none
COc1cc(-c2nnc(SCc3c(F)cccc3Cl)o2)cc(OC)c1OC	TDP-43 yeast inh inconclusive
COc1ccc(-c2nc3sc(CCNS(=O)(=O)c4c(C)cc(C)cc4C)c(C)n3n2)cc1	Abeta rescue inconclusive, TDP-43 yeast inh 35µM (no result: aSyn yeast inh)
COc1ccc(N2CCC(CNC(=S)Nc3cc(C)ccc3C)C2)cc1 (configuration not stated)	Abeta rescue inconclusive, aSyn yeast inh inconclusive, TDP-43 yeast inh 14.1µM
COc1ccc(C=O)cc1COc1ccc2c(c1)OCO2	TDP-43 yeast inh 14µM
COC(=O)[C@]12C[C@H](CC(=O)N3CCOCC3)C(=O)N(Cc3ccc(Cl)cc3Cl)C1=C[C@H](C(C)(C)C)O[C@@H]2C	FUS yeast rescue 16µM (no result: Abeta rescue, aSyn yeast inh, TDP-43 yeast inh)
COc1ccc(Cl)cc1C(=O)NCCCSc1ccccc1	none
O=C(O)c1ccc(CN2C(=O)CSC2=S)cc1	aSyn yeast inh 12.6µM, TDP-43 yeast inh 17.8µM
O=C(NC1CCCC1)C(c1ccncc1)N(CCCN1CCOCC1)C(=O)c1ccc(-c2ccccc2)[nH]1 (configuration not stated)	none
COc1ccc([N+](=O)[O-])cc1NC(=O)C(C)OC(=O)Cc1ccc(OC)c(OC)c1 (configuration not stated)	TDP-43 yeast inh inconclusive (no result: FUS yeast rescue)
CC(C)(CO)NC(=O)C12CC3CC(CC(Br)(C3)C1)C2	none
O=C(Nc1ccc(F)cc1F)c1cc(S(=O)(=O)N2CCCCC2)c[nH]1	none
CCOC(=O)c1sc2ccccc2c1NC(=O)c1coc2ccccc2c1=O	none
O=C(CCC1CCCCC1)NNC(=O)NC12CC3CC(CC(C3)C1)C2	FUS yeast rescue 25µM
O=S(=O)(NCCc1csc(-c2cccnc2)n1)c1ccc(Cl)s1	Abeta rescue 11.2µM, TDP-43 yeast inh 14.1µM
CCOC(CNC(=O)C(=O)Nc1cc2c3c(c1)CC(=O)N3CCC2)OCC	none
O=S(=O)(Nc1ccc(Cl)cn1)c1ccc(Cl)cc1	TDP-43 yeast inh 11µM
CC(C)(O)C#Cc1ccc(CN2CCN(Cc3ccsc3)C(CCO)C2)s1 (configuration not stated)	none
CC(=O)N1CCn2c3ccc(C)cc3c3cccc1c32	TDP-43 yeast inh 14µM
CCc1ccc(C2=NN(c3ccc(S(N)(=O)=O)cc3)C(c3ccc(F)cc3)C2)cc1 (configuration not stated)	Abeta rescue inconclusive, TDP-43 yeast inh 14µM (no result: FUS yeast rescue)
COc1ccc(C(=O)Nc2ccc(S(=O)(=O)Nc3nccc(C)n3)cc2)cc1OC	none
Cc1ccc(NC2=C(c3ccc(C(F)(F)F)cc3)C(=O)c3ccccc32)cc1C	none (no result: aSyn yeast inh)
C=CCn1c2ccccc2c(=O)c2cc(C#Cc3ccccn3)ccc21	TDP-43 yeast inh 20µM
O=C(Nc1ccc2c(c1)OCCO2)C(c1ccc(C(F)(F)F)cc1)n1c(=O)c(-c2cc3ccccc3[nH]2)nc2ccccc21 (configuration not stated)	Abeta rescue inconclusive, aSyn yeast inh 10µM, TDP-43 yeast inh inconclusive
CN(C)c1ccc(/C=N\NC(=S)SCN2C(=O)C3CCC(C)(C2=O)C3(C)C)cc1 (configuration not stated)	Abeta rescue inconclusive, TDP-43 yeast inh 13µM
CC1(C)Cc2c(C#N)c(N3CCN(C(=O)c4ccccc4Cl)CC3)nc(-c3ccco3)c2CS1	FUS yeast rescue 11µM
Cc1cccc(C)c1NC(=O)c1ccc2nc(CCc3ccccc3)oc2c1	TDP-43 yeast inh 12.6µM (no result: aSyn yeast inh)
CC1=C(C)CS(=O)N(S(=O)(=O)c2ccc(Cl)cc2)C1 (configuration not stated)	TDP-43 yeast inh inconclusive
COc1ccc(CCN(Cc2cc3cc(C)cc(C)c3nc2Cl)C(=O)C2CC2)cc1	none
Cn1nnc2c(N3CCN(c4ccccc4F)CC3)ncnc21	none (no result: aSyn yeast inh)
Cc1cccc(OCC(=O)Nc2ccc(Cl)c(-c3nc4ccccc4[nH]3)c2)c1	FUS yeast rescue inconclusive, TDP-43 yeast inh 35.5µM (no result: aSyn yeast inh)
COc1ccccc1NC(=O)CSc1nc2c(oc3ccccc32)c(=O)n1Cc1ccco1	none (no result: aSyn yeast inh)
Cc1ccc(N2CCN(C(=O)c3cccc([N+](=O)[O-])c3)CC2)cc1Cl	Abeta rescue inconclusive, TDP-43 yeast inh 13µM
CCc1ccc(S(=O)(=O)NCCc2csc3nc(-c4ccccc4)nn23)s1	TDP-43 yeast inh 22µM (no result: aSyn yeast inh)
CC(=O)Nc1cccc(NC(=O)CCn2c(=O)sc3ccccc32)c1	Abeta rescue inconclusive
O=C(Nc1nnc(CC2=CCCCC2)s1)Nc1ccccc1F	none
COc1ccc(-c2csc(C(O)c3ccc(F)c(F)c3)n2)cn1 (configuration not stated)	Abeta rescue inconclusive, aSyn yeast inh inconclusive, TDP-43 yeast inh 22.4µM
OC(c1cccc(Cl)c1)c1nc(-c2ccc3c(c2)OCO3)cs1 (configuration not stated)	aSyn yeast inh inconclusive, TDP-43 yeast inh 31.6µM
Clc1ncccc1OCc1ccccc1	TDP-43 yeast inh 13µM
O=C(NCCc1ccc(Cl)cc1)C1(c2ccccc2)CC1	TDP-43 yeast inh 14µM
CCOC(=O)N1CCC(N2Cc3cccc(C(=O)Nc4ccc(CC)cc4)c3C2=O)CC1	TDP-43 yeast inh 25µM
CCC(C)c1ccc(NC(=O)c2c([N+](=O)[O-])cnn2CC)cc1 (configuration not stated)	TDP-43 yeast inh 20µM
O=C(O)c1ccccc1N1C(=O)c2cccc3cccc(c23)C1=O	none
COc1cccc(C(O)c2nc(-c3ccccc3C)cs2)c1 (configuration not stated)	TDP-43 yeast inh inconclusive
CCCCNC(=O)C[C@H]1C[C@@]2(C(=O)OC)C(=C[C@H](C3CCCC3)O[C@@H]2C)N(Cc2cccc3ccccc23)C1=O	FUS yeast rescue 13µM (no result: Abeta rescue, aSyn yeast inh, TDP-43 yeast inh)
CN(Cc1ccccc1)C(=O)c1cccc(NC(=O)Cc2ccc(NC(=O)C3CCCN(C(=O)c4ccccc4)C3)cc2)c1 (configuration not stated)	FUS yeast rescue inconclusive
O=C(NCc1ccc2c(c1)CCN2C(=O)c1ccc(F)cc1)c1cc2ccccc2[nH]1	TDP-43 yeast inh 31.6µM (no result: aSyn yeast inh)
COc1ccc(C(=O)c2c(N)c(C(=O)Nc3ccccc3Cl)c3ccccn23)cc1	none (no result: aSyn yeast inh)
S=C(NCc1ccco1)N1CCN(c2cccc(Cl)c2)CC1	Abeta rescue 13µM
Cc1sc(-n2c(C)cc(/C=C3\SC(=S)NC3=O)c2C)c(C#N)c1C	FUS yeast rescue 16µM
CC(=O)Nc1ncnc2c1c(-c1ccc(Cl)cc1)nn2C(C)(C)C	aSyn yeast inh 3.55µM
N/C(=N\OC(=O)N1c2ccccc2Sc2ccccc21)c1ccccc1	TDP-43 yeast inh 3.55µM
NC(=S)N/N=C/c1ccc(-c2ccc(Cl)c(Cl)c2)o1	TDP-43 yeast inh 20µM
CC(=O)Nc1c(Cl)cc2c(c1Cl)Cc1cc(N)ccc1-2	none (no result: FUS yeast rescue)
Cc1ccc(NC(=O)c2cnn(-c3ccccc3)c2C)cc1C	TDP-43 yeast inh inconclusive
COc1ccc(OCC(O)CNC(=O)c2ccc(Br)cc2)cc1 (configuration not stated)	none
Cc1cc(C(F)(F)F)n2nc(-c3cnn(C)c3C(F)(F)F)c(Br)c2n1	TDP-43 yeast inh 12.6µM

From PubChem
